# In the library only some 3.9% were active in any assay of this set; here they are far more common.
# esBAF inh: inhibitors of esBAF chromatin remodeling in mouse ES cells. Bmi1-luciferase knock-in reporter, 24 h; 100% = twice the neutral-well signal. 350,000 tested, 2% active. reporter increase, % at 12.5 µM; in the data active means activation above about 40%; inconclusive means no clear call, values can overlap the other calls;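 further: 0% = median of the plate's neutral control wells and 100% = double that signal; a rise in the Bmi1 reporter signal indicates esBAF inhibition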
# HSF1 inhib: HSF1 inhibition; NIH3T3-HGL HSE-luciferase, MG132-induced, luminescence 8 h; stronger effect = lower value; activity change, negative = inhibition, % at 7.5 µM (by protocol); 300,000 tested, 0.77% active;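 active means more than half of replicate wells show activity change below -50%, luminescence cut by over half; inconclusive means some wells, but at most half, below -50%; inactive means no replicate well below -50%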;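 further: luciferase reports HSF-1 transcriptional activity via heat shock element; 0% = median of DMSO wells and -100% = zero luminescence signal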
# HSF-1 act: increases HSF-1 driven luciferase reporter signal | NIH3T3-HGL HSF-1 luciferase reporter, MG132, 8 h; 100% = twice DMSO control signal | activation, % at 9 µM | 300,000 tested, 1.7% active | AID 504408;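 active means mean replicate activation of at least 50% with a set share of replicates each reaching 50%; inconclusive means only one of those two conditions met; inactive means mean below 50% and too few replicates reaching it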;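 further: 0% = median of the neutral control wells and 100% = twice that signal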
# Wnt act: activators of Wnt/beta-catenin signaling. AID 743398. 300,000 tested, 1.2% active. activation, % at 9.35 µM. Wnt/beta-catenin reporter cell assay, activator, plate reader; in the data active means activation above about 30%, passing the limit was not always enough; inconclusive means no clear call, values can overlap the other calls;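 further: 0% = neutral control wells and 100% = positive control wells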
# MITF TRPM1 HTS: activators of MITF-driven TRPM1 promoter activity in SK-MEL-5 cells; SK-MEL-5 TRPM1-promoter luciferase, 24 h; % of positive control, neutral wells = 0; activation, % at 12.5 µM; 300,000 tested, 0.75% active; AID 588334;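 active means mean activation of at least 80% with every replicate also reaching 80%; inconclusive means mean reaches 80% but some replicate falls short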;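 further: 0% = neutral control wells and 100% = parthenolide positive control wells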
# * hit, by the source's call; ? = inconclusive; . = no result shown.
SMILES,esBAF inh,HSF1 inhib,HSF-1 act,Wnt act,MITF TRPM1 HTS
CCC(=O)Nc1ccc(NC(=O)c2cc3ccccc3o2)c(OC)c1,43*,19,?,-2,.
COc1cc(-c2nc(Cc3ccccc3Cl)no2)cc(OC)c1OC,2,8,11,.,6
COc1ccc(NC(=O)O/N=C/c2c(C)nn(C(C)(C)C)c2C)cc1,14,-71*,-73,5,70
COC(=O)c1ccc2c(=O)[nH]c(CSc3nc(C)cs3)nc2c1,23,24,17,35*,31
COc1ccc(-c2cc(C(=O)N3CCCCCC3)no2)cc1,-9,25,60*,-2,42
C=CCc1cccc(CNc2nc3ccccc3n2CCN2CCOCC2)c1O,-9,88,118*,.,2
O=C(O)CCc1ccc(-c2ccc(Br)cc2)n1Cc1ccco1,0,68,116*,.,-3
O=C([C@H]1[C@H](CO)[C@H]2Cn3c(ccc(-c4cncnc4)c3=O)[C@H]2N1CC1CC1)N1CCCCC1,3,.,.,.,.
O=C(NCc1ccccn1)c1ccc(COc2ccc(Cl)cc2)o1,5,10,14,.,9
C[C@H](CO)N1C[C@H](C)[C@H](CN(C)C(=O)Nc2ccc(F)cc2)Oc2ccc(NS(=O)(=O)c3ccc(Cl)cc3)cc2CC1=O,-8,.,.,.,.
O=C(COc1ccc(Cl)cc1[N+](=O)[O-])NC1CCCCC1,101*,0,4,0,62
c1ccc(C2Oc3ccccc3C3CC(c4cccs4)=NN32)cc1 (stereo unspecified),85*,14,16,38*,8
O=C(CSc1ccccc1)Nc1ccc2c(c1)OCO2,44*,13,21,23,89*
Cc1ccc(OCc2cc(C(=O)NCC(C)(C)N3CCOCC3)no2)cc1C,.,-8,0,47*,121*
Cn1cc(CNCc2cn[nH]c2-c2ccc(F)cc2)c(-c2ccc3c(c2)OCCO3)n1,.,7,29,37*,-1
Cc1ccc(Sc2nc(-c3ccccc3)nnc2C(F)(F)F)cc1,7,88,151*,.,.
COc1ccc(-c2noc(-c3ccc(Br)o3)n2)cc1OC,54*,0,9,7,.
NC(=O)c1c(NC(=O)c2ccc([N+](=O)[O-])o2)sc2c1CCCC2,.,64,116*,2,-61
C[C@@H]1CN([C@H](C)CO)C(=O)c2cc(C#Cc3ccccc3F)cnc2O[C@@H]1CN(C)C(=O)Cc1cccnc1,-2,.,.,.,.
O=C(/C=C/c1ccc(O)cc1)c1ccccc1,59*,40,84*,38*,69
COc1ccc(NC(=O)Nc2ccc3c(c2)CC(=O)N([C@H](C)CO)C[C@H](C)[C@H](CN(C)C(=O)NC2CCCCC2)O3)cc1,2,.,.,.,.
COc1ccc(-c2ccc([C@@H]3[C@H](C#N)N(C(=O)NC4CCCC4)[C@H]3CO)cc2)cc1,3,.,.,.,.
CCN(C(=O)Nc1cccc(Cl)c1)c1ccccc1,7,7,0,-1,-4
CC(C)CC#Cc1cnc2c(c1)C(=O)N([C@H](C)CO)C[C@@H](C)[C@H](CN(C)C(=O)c1ccc3c(c1)OCO3)O2,4,.,.,.,.
O=C(O)c1cccc(N/N=C/C2=C(Cl)c3cc(Cl)ccc3SC2)c1,.,-41,-54,40*,36
SMILES,esBAF inh,HSF1 inhib,HSF-1 act,Wnt act,MITF TRPM1 HTS
CC(C)CCN(CCC(C)C)C(=O)Cc1c(O)c2ccccc2[nH]c1=O,-10,22,53*,6,3
C[C@@H]1CN([C@H](C)CO)C(=O)c2cccc(NC(=O)Nc3ccccc3)c2O[C@@H]1CN(C)C(=O)Nc1ccc(F)cc1,-1,.,.,.,.
CCOc1ccc2nc(NC(=O)C34CC5CC(CC(NC(C)=O)(C5)C3)C4)sc2c1,58*,18,31,0,66
CCCn1cnc2c(sc3nc4c(cc32)CSC(C)(C)C4)c1=O,70*,5,25,.,57
COc1ccc(NC(=O)c2cccc3c(-c4cccnc4)coc23)cc1,5,.,.,-3,.
NS(=O)(=O)c1cc2c(cc1Cl)NCNS2(=O)=O,5,-69*,-75,-5,-11
CCN(c1ccc(NS(=O)(=O)c2cc(Cl)ccc2Cl)cc1)C(C)C,.,-13,-6,.,1
COc1ccc(C)cc1COC(=O)c1[nH]c(C)c(C(C)=O)c1C,10,1,2,-2,4
COc1ccccc1CCCNC(=O)C1CCC(=O)N(Cc2ccccc2F)C1 (stereo unspecified),46*,21,38,12,?
Cc1ccc(NCc2ccccc2O)cc1C,68*,16,22,11,52
C[C@H](NC(=O)C[C@@H]1CC[C@H](NC(=O)Cc2ccccn2)[C@@H](CO)O1)c1ccccc1,-5,.,.,.,.

# Assay outcomes: PubChem BioAssay, Broad Institute
